This passage reports Potency results from PubChem BioAssay (NCATS).

Results filed as inconclusive are left out. Entries that show only a call come without a potency. Activity calls are given as the source filed them. Calls follow the shape of the dose curve; as a rule, active = well fitted inhibition curve with a large enough effect; inconclusive = small, poorly fitted or top-dose-only effect; inactive = no such curve, though single readings can be large or run the other way.

This test in a line: Primary qHTS for small molecule stabilizers of the endoplasmic reticulum resident proteome: Secreted ER Calcium Modulated Protein (SERCaMP) assay (AID 1508630). As to conditions: SH-SY5Y GLuc-SERCaMP (Gaussia luciferase released on ER calcium loss) secretion, thapsigargin, luminescence; series mostly up to 38.4 µM. The method in brief:
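GLuc-SERCaMP-expressing SH-SY5Y cells, pretreated 16 h with compound, are challenged with thapsigargin to empty ER calcium stores; after 4 h, coelenterazine is added directly to the medium and luminescence is imaged.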
In general terms: qHTS replaces the single test concentration by a dilution series.
In the case of `COc1ccc(/C=C2\NC(=O)[C@@H]3Cc4ccccc4CN3C2=O)cc1`, the Potency result is “inactive”.
The value for `CC(C)C1=CC2=CC[C@H]3[C@](C)(C(=O)O)CCC[C@]3(C)C2CC1` (stereo partly specified) was “inactive”.
For the molecule `COc1ccc(-c2cc3ccccc3c(=O)o2)cc1`, the Potency entry was “inactive”.
The value for `COc1cc(/C=C/C(=O)c2c(O)cc(C)oc2=O)ccc1O` was “inactive”; that for `COc1ccc(C2c3[nH]c4ccccc4c3CC3C(=O)N(CCc4ccc(OC)c(OC)c4)CC(=O)N32)cc1` (stereo unspecified) was “inactive”; that for `C[n+]1ccc(/C=C/c2ccc3ccccc3c2)cc1` was “inactive”.
The entry for `O=C(O)C(O)C(O)(Cc1ccc(O)cc1)C(=O)O` (stereo unspecified) is “inactive”.
The value for `CC1NC(C(=O)O)Cc2c1[nH]c1ccccc21` (stereo unspecified) was “inactive”.
For `COc1cc2c(cc1OC)-c1cc3cc(OC)c(OC)cc3c(=O)n1CC2`, the Potency result is “inactive”.
The value for `COc1c(C2=CC(=O)N(C)C2=O)c2c(n1C)C(=O)c1ccccc1C2=O` was “inactive”.
The entry for `COc1c(C=O)c(=O)[nH]c2c(OC)cccc12` is “inactive”; for `COc1ccc([C@H]2O[C@@H](c3ccc(OC)c(OC)c3)[C@H](C)[C@@H]2C)cc1OC` it is “inactive”.
The entry for `CN1CCN(c2ccc(Nc3c4ccccc4nc4ccccc34)cc2)CC1` is “inactive”; for `C/C=C/c1ccc(OC(C)[C@@H](O)c2ccc(O)c(OC)c2)c(OC)c1` (stereo partly specified) it is “inactive”; for `C/C=C(\C)C(=O)O[C@H]1CC(C)=C2C(=O)C=C(C)C2[C@@H]2OC(=O)[C@@](C)(OC(=O)C=C(C)C)C21` (stereo partly specified) it is “inactive”.
Turning to `CCCCCCCCCCCCCCCC(=O)C1=C(O)C(CO)OC1=O` (stereo unspecified), the Potency result is “inactive”.
The entry for `O=c1cc(-c2cc3ccccc3oc2=O)c2ccc(O)cc2o1` is “inactive”.
The value for `COC(C)C(C(=O)OCC1=CCN2CC[C@H](O)[C@@H]12)C(C)C` (stereo partly specified) was “inactive”.
As to `COc1ccccc1/C=C\C(=O)OC[C@@H]1CCCN2CCCC[C@H]12`, the Potency entry is “inactive”.
The value for `COc1cc2oc(=O)c3c4c(cc5ccc(c1CCN(C)C)c2c53)OCO4` was “inactive”.
The entry for `C=C1C[C@]23C[C@@]1(O)CC[C@H]2[C@@]12C=C[C@H](O)C(C)(C(=O)O1)[C@H]2[C@@H]3CC(=O)O` is “inactive”.
